# Marburg entry = inhibitors of Marburg virus binding or entry into cells. Marburg virus pseudotype entry/binding inhibition, cell-based. Potency, µM (series often up to 49.2 µM), for inactives: top-dose activity change, negative = inhibition, most hits filed as inhibitors. actives 6.5% (n = 18,000)
# Lassa entry = blocks Lassa virus binding or cell entry; Lassa virus pseudotyped entry inhibition, cell-based qHTS; Potency, µM (titrated, usually from 49.2 µM), without a hit: at the highest dose activity change, negative = inhibition, actives largely listed as inhibitors; actives 4.1% (n = 18,000)
# Numbers without * were called inactive; ? = inconclusive; / = no result shown; ! = not confirmed by another sample; [ ] = dose if it differs, or a comment. Hits are enriched below; roughly 8.6% of the tested compounds scored in any of these assays. Calls come from the whole dose curve; tested in HEK293 cells. % is set by controls: 0 for no effect and ±100 for the full control effect; potency is the fitted concentration of half-maximal effect.
SMILES,Marburg entry,Lassa entry
COc1cc(CN2CCOc3ccc(CN4CCC(Oc5cccnc5)CC4)cc3C2)ccc1F,?,-10%
Nc1nc(Cl)nc2c1ncn2[C@@H]1O[C@H](CO)[C@@H](O)[C@@H]1F,2.5µM*,?
CCCCCCCCNC(C)C(O)c1ccc(SC(C)C)cc1 (stereo unspecified),?,11µM*
CN1C2CCC1CC(OC(c1ccccc1)c1ccccc1N)C2 (stereo unspecified),18µM*,-8%
C[C@H]1[C@H](O)[C@@H](N=[N+]=[N-])CCO[C@H]1c1ccccc1,-12%[8.59 µM],-6%[8.59 µM]
O=C(O)c1cc(O)c2c(c1)C(=O)c1cccc(O)c1C2=O,13µM*,-2%
O=C1CCCC=C1C(O)COCc1ccccc1 (stereo unspecified),3%[8.59 µM],-25%[8.59 µM]
COc1cc2c(c(OC)c1OC)C(c1ccccc1)(c1ccccc1)CC2NC(=O)C(F)(F)F (stereo unspecified),-10%[8.59 µM],10%[8.59 µM]
C#CCCCON=C1C[C@@H](O)[C@H](O)[C@H]2[C@@H]3C(=O)N(c4cccc(Oc5ccccc5)c4)C(=O)[C@@H]3CC[C@@H]12,31%[8.59 µM],8%[8.59 µM]
C/C=C/C/C=C/CCC(=O)[C@H]1O[C@H]1C(N)=O,16µM*,16µM*
C=C(Br)CO[C@@H]1C=C[C@@H](c2ccccc2)O[C@@H]1COC,9%[8.59 µM],33%[8.59 µM]
CCN(CC)CCNC(=O)c1ccc(NS(C)(=O)=O)cc1,1%,0%
C=CC[C@H]1C[C@H]2CC=CP(=O)(O2)O1,-35%,-11%
COC(=O)C1=C2C=CCCN2C(=O)NC1c1ccccc1 (stereo unspecified),-17%[8.59 µM],-9%[8.59 µM]
C=CCN(C)C1=NC(c2ccccc2)C(C(=O)OC)=C(C)N1CCOC (stereo unspecified),4%[8.59 µM],-2%[8.59 µM]
CN(C)CCC=C1c2ccccc2C(C)(C)c2ccccc21,4.5µM*,18µM*
COc1ccc(CN2CCOc3ccc(CN4CCC(Oc5cccnc5)CC4)cc3C2)c(F)c1,11µM*,-8%
CC1(C)CC(=O)C2=C(C1)O[C@@]1(c3ccsc3)Cc3cc(C#N)ccc3[C@H]2O1,?,9%[8.59 µM]
CC(=O)OC1CC[C@@]2(C)C3CC[C@@]4(C)C(CC5O[C@@]6(CCC(C)CO6)C(C)C54)C3CC[C@@H]2C1 (stereo partly specified),9%,-7%
COc1cccc(CO[C@H]2C=C[C@@H](c3ccccc3)O[C@H]2CN=[N+]=[N-])c1,-17%[8.59 µM],25%[8.59 µM]
CCN(CC)CCO[C@H]1CC[C@@]2(C)C(=CC[C@@H]3[C@H]2CC[C@]2(C)C(=O)CC[C@H]32)C1,13µM*,-23%
CN1CCN(c2nc(-c3cccc(NS(C)(=O)=O)c3)nc3ccccc23)CC1,-29%,22%
C=C[C@@H](O)C[C@H]1C=C[C@@H]2C[C@H](C=C)OP(=O)(O1)O2,2%,9%
CC(CCN1CCCCc2nc(C)c(C)cc21)=NO[C@@H](C)CN1CCCCc2nc(C)c(C)cc21,6%[8.59 µM],/
CN(C)c1ccc(-c2nc(N(C)C)c3ccccc3n2)cc1,11µM*,-7%
SMILES,Marburg entry,Lassa entry
C=CCCOP1(=O)O[C@H](C=C)C[C@H](C=C)O1 (stereo partly specified),-10%,-13%
CC(C)[C@@H](OCc1ccccc1)[C@H](C)CON=C1[C@H]2CCn3c(=O)n(-c4ccccc4)c(=O)n3[C@@H]2[C@H](O)[C@@H]2O[C@H]12,25%[8.59 µM],10%[8.59 µM]
COCC1CN(CCc2ccc(F)cc2)[S+](=O)([O-])c2c(OCCN3C(=O)[C@H]4[C@H](C3=O)[C@H]3C=C[C@@H]4C3)cccc2O1 (stereo partly specified),-18%,-10%
C=C1C(=O)OC2C=C(C)CCC=C(C)CCC12 (stereo unspecified),-19%,-15%
CC(=O)NC1C(OC2OC(CC(O)C3OC([N+]4=CCC(=O)NC4=O)C(O)C3O)C(O)C(O)C2NC(=O)/C=C/CCCCCCCCC(C)C)OC(CO)C(O)C1O (stereo unspecified),?,-28%
Cc1ccc2[nH]c3c(c2c1)CN(C(=O)CC1(c2ccccc2)CC(=O)N(Cc2cccnc2)C1=O)CC3 (stereo unspecified),-26%,-25%
CCOC(=O)NN=C1C[C@@H](O)[C@@H](O)[C@@H]2[C@H]3C(=O)N(Cc4ccc5c(c4)OCO5)C(=O)[C@@H]3CC[C@@H]12,-2%[8.59 µM],-3%[8.59 µM]
Cc1cccc(CNc2nc(-c3ccoc3)nc3ccccc23)c1,-17%,2%
N=C(N)N1Cc2ccccc2C(O)C1 (stereo unspecified),13%,0%
O=C1NCN(c2ccccc2)C12CCN(CC1COc3ccccc3O1)CC2 (stereo unspecified),-1%,2%
CC#CCN1C(=O)NC(c2ccccc2)C(C#N)=C1C (stereo unspecified),23%[8.59 µM],-18%[8.59 µM]
COCCN1C(=O)NC(c2ccccc2)C(C(=O)OC)=C1C (stereo unspecified),8%[8.59 µM],-4%[8.59 µM]
Cc1nn(-c2ccc(F)cc2)c(C)c1CNC(=O)c1ccc(-n2cc(NC(=O)c3ccoc3)cn2)cc1,21%,5%
CC(=O)OC[C@H]1O[C@H](CCON=C(C)CCC(=O)OC[C@H]2O[C@H](C#Cc3ccccc3)C=C[C@H]2Oc2ccc(C)cc2)C=C[C@H]1OC(C)=O,21%[8.59 µM],5%[8.59 µM]
C[C@]12O[C@@H]1[C@@H](O)C(Br)=C(CO)[C@@H]2O,52%[8.59 µM],3%[8.59 µM]
O=C(Nc1ccc(Br)cc1)c1cc(Br)c(Br)s1,-21%,?
C[C@H]1CC[C@@H]2[C@@H](C)[C@H]3[C@H](C[C@H]4[C@@H]5CC=C6CC(O[C@@H]7O[C@H](CO)[C@H](O)[C@H](O[C@@H]8O[C@H](CO)[C@@H](O)[C@H](O)[C@H]8O)[C@H]7O[C@H]7O[C@@H](C)[C@H](O)[C@@H](O)[C@H]7O)CC[C@]6(C)[C@H]5CC[C@]34C)N2C1 (stereo partly specified),16µM*,32µM*
CCCCCCC[N+](CC)(CC)CCCCc1ccc(Cl)cc1,?,5µM*
COC(=O)C1(O)CC2OC1(C)n1c3ccccc3c3c4c(c5c6ccccc6n2c5c31)C(=O)NC4 (stereo unspecified),4µM*,?
CC1(C)CN(Cc2cccnc2)C(=O)[C@@H]1CC(=O)Nc1ccc(Br)cc1,?,10%
C=CCCCN1C=C(C(C)=O)C(c2ccccc2)NC1=O (stereo unspecified),18%[8.59 µM],28%[8.59 µM]
O=C(/C=C\c1ccc(O)c(O)c1)O[C@@H](Cc1ccc(O)c(O)c1)C(=O)O,?,-16%
CO[C@@H]1[C@@H](O[C@@H]2O[C@H](C)[C@@H](O[C@H]3C[C@@](C)(O)[C@@H](OC(=O)CC(C)C)[C@H](C)O3)[C@H](N(C)C)[C@H]2O)[C@@H](CC=O)C[C@@H](C)C(=O)/C=C/C2OC2C[C@@H](C)OC(=O)C[C@H]1OC(C)=O (stereo partly specified),13µM*,?
CCOC(=O)NN=C1C[C@@H](O)[C@@H](O)[C@@H]2[C@H]3C(=O)N(Cc4ccc5c(c4)OCO5)C(=O)[C@@H]3CC[C@H]12,-22%[8.59 µM],4%[8.59 µM]
COc1ccc(/C=C/c2cc(O)cc(O)c2)cc1,1%,-3%
SMILES,Marburg entry,Lassa entry
C[C@H]1CN(c2ccc(Br)cc2)C(=O)[C@H]1CC(=O)Nc1ccc(Br)cc1,?,14%
Fc1ccc(-c2ncn(C3CCNCC3)c2-c2ccnc(Oc3ccc(F)c(F)c3)n2)cc1,3.5µM*,?
CC(C)=CCCC(C)=CCN1C(=O)[C@@]2(C[C@@H](C)C[C@@H](C)O2)c2ccccc21,-7%[8.59 µM],-22%[8.59 µM]
COc1cc2ncnc(Nc3cccc(Cl)c3)c2cc1OC,14µM*!,16µM*!
COc1ccc2c(c1OC)C(=O)O[C@@H]2[C@H]1c2c(cc3c(c2OC)OCO3)CCN1C,?,-15%
Cc1nc2sccn2c(=O)c1CCN1CCC(=C(c2ccc(F)cc2)c2ccc(F)cc2)CC1,?,35µM*
CCN(CC)CCNC(=O)c1c(C)[nH]c(/C=C2\C(=O)Nc3ccc(F)cc32)c1C,8.9µM*,?

# Screening results deposited in PubChem BioAssay by National Center for Advancing Translational Sciences (NCATS).
